# HP1b chromo inh: blocks HP1-beta chromodomain binding to methylated histone tails; AlphaScreen HP1-beta / biotin-H3K9me3 peptide binding; Potency, µM (highest dose often 114 µM), without a hit: at the top dose activity change, negative = inhibition, hits mostly inhibitors; P83916; 390,000 tested, 0.56% active; further: nearly all actives have a fitted effect of over 70% in size
#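 Compound inhibition of the preformed complex between 50 nM HP1-beta and 50 nM biotinylated H3K9me3 peptide was read by AlphaScreen. Buffer was PBS pH 7.4 with 0.01% Tween-20. Incubations ran 30 min at room temperature, with 10 ug/mL donor/acceptor beads.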
# JMJD2A Tudor inh: blocks the human JMJD2A Tudor domain; AlphaScreen JMJD2A-Tudor / H3K4me3 peptide binding; 390,000 tested, 4.4% active; Potency, µM (highest dose often 114 µM), for the others: at the top dose activity change, negative = inhibition, actives largely listed as inhibitors; O75164; further: on the % scale 0 is the no-effect control and ±100 the full control effect; nearly all actives have a fitted effect of over 50% in size
# GLS inh: inhibitors of human glutaminase (GLS). GLS enzymatic activity, qHTS titration. O94925. 410,000 tested, 0.21% active. Potency, µM (doses to about 45.5 µM), for inactives: at the top dose activity change, negative = inhibition, actives largely listed as inhibitors. AID 624170; further: on the % scale 0 is the no-effect control and ±100 the full control effect
#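 Two-point fluorescence kinetic (t0, 30 min RT) for hKGA; glutamate detected via glutamate oxidase–HRP–Amplex Red. Substrate: 1 mM L-glutamine solution; buffer 45 mM KH2PO4, pH 8.2.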
# BAZ2B inh: BAZ2B (human) inhibition | Potency, µM (highest dose often 114 µM), without a hit: at the top dose activity change, negative = inhibition, usual class: inhibitors | AlphaScreen BAZ2B-H3K14Ac peptide displacement | 360,000 tested, 4.4% active | AID 504333; further: on the % scale 0 is the no-effect control and ±100 the full control effect; nearly all actives have a fitted effect of over 60% in size
# Target sequence (Q9UIF8 whole entry, looked up): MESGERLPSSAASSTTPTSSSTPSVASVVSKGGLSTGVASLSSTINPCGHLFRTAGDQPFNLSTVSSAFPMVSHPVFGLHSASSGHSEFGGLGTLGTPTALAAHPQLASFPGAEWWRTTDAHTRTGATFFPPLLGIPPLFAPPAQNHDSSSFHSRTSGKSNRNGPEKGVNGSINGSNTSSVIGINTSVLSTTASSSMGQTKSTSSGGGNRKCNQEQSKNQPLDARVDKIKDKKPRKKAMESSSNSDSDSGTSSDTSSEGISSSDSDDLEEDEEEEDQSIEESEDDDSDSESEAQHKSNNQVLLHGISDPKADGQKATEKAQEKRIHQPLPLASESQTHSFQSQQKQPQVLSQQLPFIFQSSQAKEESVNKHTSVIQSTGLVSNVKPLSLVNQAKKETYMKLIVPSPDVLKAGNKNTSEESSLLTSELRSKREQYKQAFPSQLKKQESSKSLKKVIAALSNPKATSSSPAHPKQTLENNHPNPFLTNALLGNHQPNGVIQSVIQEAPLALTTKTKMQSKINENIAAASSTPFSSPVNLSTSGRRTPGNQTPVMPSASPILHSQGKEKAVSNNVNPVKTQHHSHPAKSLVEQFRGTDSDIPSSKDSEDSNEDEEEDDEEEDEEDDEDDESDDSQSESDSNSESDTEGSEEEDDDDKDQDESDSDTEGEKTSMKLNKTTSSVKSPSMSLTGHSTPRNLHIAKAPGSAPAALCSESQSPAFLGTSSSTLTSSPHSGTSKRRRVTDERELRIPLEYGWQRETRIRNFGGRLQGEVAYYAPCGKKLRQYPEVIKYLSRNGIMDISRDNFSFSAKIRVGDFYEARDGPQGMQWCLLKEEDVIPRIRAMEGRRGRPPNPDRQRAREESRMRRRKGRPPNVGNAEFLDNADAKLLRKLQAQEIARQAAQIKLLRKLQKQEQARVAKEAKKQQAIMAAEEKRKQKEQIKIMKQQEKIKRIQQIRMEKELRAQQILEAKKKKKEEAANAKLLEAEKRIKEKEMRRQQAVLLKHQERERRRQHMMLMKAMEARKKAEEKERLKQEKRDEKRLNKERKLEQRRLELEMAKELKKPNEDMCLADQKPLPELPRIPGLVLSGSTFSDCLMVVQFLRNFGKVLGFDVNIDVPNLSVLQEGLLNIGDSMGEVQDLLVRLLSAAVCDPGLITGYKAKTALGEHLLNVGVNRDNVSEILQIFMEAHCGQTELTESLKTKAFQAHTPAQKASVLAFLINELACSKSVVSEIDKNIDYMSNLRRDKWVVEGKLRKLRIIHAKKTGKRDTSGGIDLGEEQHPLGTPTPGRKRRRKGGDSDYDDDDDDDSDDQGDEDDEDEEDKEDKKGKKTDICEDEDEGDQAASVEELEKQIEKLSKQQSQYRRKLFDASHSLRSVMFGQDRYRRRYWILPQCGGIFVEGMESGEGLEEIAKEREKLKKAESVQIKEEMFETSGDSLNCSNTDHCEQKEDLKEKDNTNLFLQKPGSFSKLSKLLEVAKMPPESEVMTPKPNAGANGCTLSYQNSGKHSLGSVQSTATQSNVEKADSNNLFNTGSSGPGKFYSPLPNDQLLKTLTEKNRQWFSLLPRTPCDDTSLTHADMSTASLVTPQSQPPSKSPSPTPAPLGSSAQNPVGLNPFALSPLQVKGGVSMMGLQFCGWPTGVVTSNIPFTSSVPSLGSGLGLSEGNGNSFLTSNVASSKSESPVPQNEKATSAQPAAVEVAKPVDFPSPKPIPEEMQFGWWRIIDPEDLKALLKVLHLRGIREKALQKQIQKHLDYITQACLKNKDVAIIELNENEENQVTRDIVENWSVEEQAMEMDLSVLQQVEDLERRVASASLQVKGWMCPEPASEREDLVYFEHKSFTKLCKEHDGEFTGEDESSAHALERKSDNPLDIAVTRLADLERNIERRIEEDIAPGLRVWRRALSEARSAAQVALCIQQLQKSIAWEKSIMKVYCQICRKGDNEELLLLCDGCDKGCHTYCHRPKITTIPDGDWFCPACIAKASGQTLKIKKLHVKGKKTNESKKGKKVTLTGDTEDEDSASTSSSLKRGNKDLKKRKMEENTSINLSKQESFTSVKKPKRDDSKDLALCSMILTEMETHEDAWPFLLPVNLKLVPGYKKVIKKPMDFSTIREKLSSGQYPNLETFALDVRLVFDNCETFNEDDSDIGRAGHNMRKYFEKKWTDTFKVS
#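 Complex of BAZ2B and biotin-H3K14Ac (50 nM apiece) forms over 30 min at RT, then faces library compounds up to 110 uM for another 30 min; AlphaScreen beads added, 20 min dark incubation, luminescence read.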
# G9a inh: blocks human histone lysine methyltransferase G9a | G9a H3K9 monomethylation, AlphaScreen, 2 h | Potency, µM (series often up to 102 µM), for the others: at the top dose activity, negative = inhibition, most hits filed as inhibitors | Q96KQ7 | 350,000 tested, 8.8% active; further: on the % scale 0 is the no-effect control and ±100 the full control effect; nearly all actives have a fitted effect of over 75% in size
#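 Quantitative HTS format: methyltransferase activity on a biotin-tagged H3K9 peptide is measured by AlphaScreen, using a rabbit anti-monomethyl-H3K9 antibody with streptavidin donor and anti-IgG acceptor beads. Final levels are 20 nM enzyme, 500 nM peptide, 20 uM SAM; 2 h RT.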
# * = called active by the depositor; ? = inconclusive; · = no result given; ! = not active in a repeat; [ ] = dose if it differs, or a comment. Compounds with a hit are over-represented: about 10% of the library has one in this group of screens. The call rests on the fitted dose curve; in most records, active means well fitted curve in the direction sought with a large enough effect; inconclusive means small, poorly fitted or top-dose-only effect, or another doubt; inactive means no such curve, though single readings can be large; an effect the other way counts as inactive or inconclusive. Potency means the concentration at half of the fitted maximal effect.
SMILES,HP1b chromo inh,JMJD2A Tudor inh,GLS inh,BAZ2B inh,G9a inh
CCOc1ccc(NC(=O)Cn2c(=O)cc(C)c3c(C)nn(-c4cccc(Cl)c4C)c32)cc1,58.5%,-33.0%,5.6%,1.7%,6.7%[59 µM]
Cc1ccc(S(=O)(=O)Nc2cccc3cccnc23)c([N+](=O)[O-])c1,-6.8%,?,67.4%,44.7µM*,6.3%
CC(C)NC[C@@H](O)c1ccc(O)c(O)c1,?,44.7µM*,54.8%,?,17.8µM*!
O=C(OCc1ccccc1)N1CCC2CC1c1cc(N3CCN(S(=O)(=O)c4cccc5ccccc45)CC3)ccc12 (centres undefined),·,·,-7.9%,·,·
Cn1nccc1/C=C(/C#N)S(=O)(=O)c1ccccc1,-10.0%,39.8µM*,-7.4%,3.2%,0.0%[59 µM]
Nc1[nH]c(C(=O)c2ccccc2)c(-c2ccncc2)c1C(=O)NC1CC1,·,·,33.0%,·,·
NS(=O)(=O)c1cccc(C(=O)N2CCCc3ccccc32)c1,·,·,-7.8%,·,·
Cc1cc(C)nc(NS(=O)(=O)c2ccc(NC(=O)COc3ccc(Cl)cc3C)cc2)n1,39.6%,-10.3%,-0.3%,5.4%[57.1 µM],10µM*
O=C1c2ccccc2C(Nc2ccc3c(c2)OCO3)N1Cc1ccc2c(c1)OCO2 (centres undefined),?,44.7µM*,-1.9%,20µM*,39.8µM*
O=[N+]([O-])c1ccc(Cl)c(/C=N/N2CCN(C3c4ccccc4-c4ccccc43)CC2)c1,-11.7%,?,7.4%,-35.0%,27.3%[0.501 µM]
Cc1cc(NC(=O)CN2C(=O)NC(c3ccccc3)(c3ccc(C)c(C)c3)C2=O)no1 (centres undefined),8.7%,?,5.2%,-0.1%,17.8µM*
N/C(=N\OC(=O)COc1ccc(Br)cc1Cl)c1ccccn1,19.5%,79.4µM*,3.4%,7.3%,?
CCOc1cc(C2C(C(=O)OC)=C(C)NC3=C2C(=O)c2ccccc23)c(Br)cc1O (centres undefined),?,35.5µM*,23.3%,22.4µM*,15.8µM*
Cc1ccc(C2C(C#N)=C(N)Oc3nc(-c4ccccc4)[nH]c32)o1 (centres undefined),-11.6%,-32.9%,33.0%,-33.5%,50.1µM*
O=C(Oc1c(CN2CCOCC2)cc(Cl)c2cccnc12)c1cccs1,24.6%,?,-9.2%,·,26.2%
CC1CCN(CCCNC(=O)c2ccc3c(Cl)c4c(nc3c2)CCCC4)CC1,16.2%,-22.4%,-3.1%,?,·
Cc1cc(C)nc(NNS(=O)(=O)c2ccc(Cl)cc2)n1,-5.2%,?,17.0%,·,·
CC(=O)N1CCN(c2ccc(NCc3ccc(C)s3)cc2)CC1,-14.2%,?,60.4%,9.5%,44.7µM*
COc1ccc(OC)c(NC2c3ccccc3C(=O)N2Cc2ccc3c(c2)OCO3)c1 (centres undefined),?,44.7µM*,-10.1%,35.5µM*,31.6µM*
O=C(NCCn1c(C(F)(F)F)nc2cc(C(F)(F)F)ccc21)[C@H]1CCCN1c1nc(CN2CCCCC2)cs1,33.2%,-28.2%,5.1%,-30.2%,70.8µM*
COCCn1c(C)c(C)c2c(NCCc3ccccc3)ncnc21,?,17.8µM*,2.6%,28.2µM*,28.2µM*
CC(=O)C1=C(O)C(=O)N(CO)C1c1ccccc1F (centres undefined),21.0%,?,-1.8%,?,56.2µM*
Cc1ccccc1N=CC=C1OC(C)(C)C(C)(C)O1,22.3%,-13.0%,1.3%,0.6%,39.8µM*
COc1ccc(C2C(C(C)=O)=C(C)N=c3s/c(=C\c4cc(C)n(C)c4C)c(=O)n32)c(OC)c1 (centres undefined),1.4%,?,1.7%,?,?
Cc1ccc(-c2cn(CCN)c(-c3ccncc3)n2)cc1,12.9%,?,3.3%,?,-6.0%[2.33 µM]
SMILES,HP1b chromo inh,JMJD2A Tudor inh,GLS inh,BAZ2B inh,G9a inh
O=C(CN(Cc1ccc(Cl)cc1)S(=O)(=O)c1ccccc1)NCC1CCCO1 (centres undefined),15.7%,-7.6%,-2.5%,-2.9%,-2.5%
CCc1ccc(/C=C/C(=O)c2cc(Br)ccc(=O)c2O)cc1,?,79.4µM*,4.3%,44.7µM*,?
COc1ccc(OC)c2sc(N(CCN(C)C)C(=O)c3cc(Cl)sc3Cl)nc12,?,?,1.0%,·,?
CC(=O)c1c(C)[nH]c(C(=O)OCC(=O)Nc2cccc(S(=O)(=O)N3CCCC3)c2)c1C,6.7%,-22.1%,4.0%,56.2µM*,-1.2%
COc1ccc(C2=Nn3c(nnc3-c3ccc(OC)cc3OC)SC2)cc1,·,-24.1%,·,·,·
C(=N\Nc1nc(-c2ccccc2)cs1)/c1cccs1,-23.6%,-34.2%,2.9%,?,14.1µM*

# Screening data from PubChem.
